CXXC DNA block – inhibitors of human MLL CXXC domain-DNA interaction; Q03164; MLL-CXXC / FITC-HOXA9 DNA fluorescence polarization; Potency, µM (series often up to 115 µM), most hits filed as inhibitors; actives 0.037% (n = 290,000); active = well fitted inhibition curve with a large enough effect in the polarisation, with a control signal flat, not every such curve was filed as active; inconclusive = small, poorly fitted or top-dose-only effect, or effect the other way, or a change in a side signal; inactive = no such curve, though single readings can be large or run the other way; the % refers to the polarisation
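Steps: dispense CXXC domain solution (7 uM) → pin compounds or unlabeled HOX-A9 DNA control → 5 min ambient → add FLSN-HOX-A9 solution (50 nM) → spin → 30 min ambient → fluorescence polarization. Tris pH 7.5/NaCl/DTT/BSA buffer.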
hERG WT inh – blocks the wildtype human KCNH2 potassium channel; Q12809; U2OS, BacMam KCNH2, thallium flux FluxOr; active compounds read low; activity change, % at 1.84 µM; actives 0.37% (n = 340,000);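 active = maximum activity change below -70%; inconclusive = maximum activity change between -70% and -50%; inactive = maximum activity change above -50%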
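U2OS cells were transduced with wild-type KCNH2 virus (2.03 x 10^8 / mL) for 4 h at room temperature, then cultured overnight at 37 C. Thallium flux was read with FluxOr dye. Rate constants were normalized to DMSO controls.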
Menin-MLL FL inh – inhibitors of human menin-MLL interaction, wild-type MLL peptide; Fluorescence polarization, fluorescein-MLL peptide displacement from menin; FP activity change, % at 61.4 µM; 290,000 tested, under 10 active; AID 1766; active = well fitted curve in the direction sought with a large enough effect in the polarisation, not every such curve was filed as active; inconclusive = small, poorly fitted or top-dose-only effect, or effect the other way, or a change in a side signal; inactive = no such curve, though single readings can be large or run the other way; the % refers to the polarisation
Menin MLL FP TR – inhibitors of human menin-MLL interaction, mutant MLL peptide; Potency, µM (titrated, usually from 61.6 µM), usual class: inhibitors; O00255; Menin + Texas Red MLL mutant peptide, fluorescence polarization; AID 1768; actives 0.23% (n = 270,000); active = well fitted inhibition curve with a large enough effect in the polarisation, with a control signal flat, not every such curve was filed as active; inconclusive = small, poorly fitted or top-dose-only effect, or effect the other way, or a change in a side signal; inactive = no such curve, though single readings can be large or run the other way; the % refers to the polarisation
Target sequence (O00255 whole entry, looked up): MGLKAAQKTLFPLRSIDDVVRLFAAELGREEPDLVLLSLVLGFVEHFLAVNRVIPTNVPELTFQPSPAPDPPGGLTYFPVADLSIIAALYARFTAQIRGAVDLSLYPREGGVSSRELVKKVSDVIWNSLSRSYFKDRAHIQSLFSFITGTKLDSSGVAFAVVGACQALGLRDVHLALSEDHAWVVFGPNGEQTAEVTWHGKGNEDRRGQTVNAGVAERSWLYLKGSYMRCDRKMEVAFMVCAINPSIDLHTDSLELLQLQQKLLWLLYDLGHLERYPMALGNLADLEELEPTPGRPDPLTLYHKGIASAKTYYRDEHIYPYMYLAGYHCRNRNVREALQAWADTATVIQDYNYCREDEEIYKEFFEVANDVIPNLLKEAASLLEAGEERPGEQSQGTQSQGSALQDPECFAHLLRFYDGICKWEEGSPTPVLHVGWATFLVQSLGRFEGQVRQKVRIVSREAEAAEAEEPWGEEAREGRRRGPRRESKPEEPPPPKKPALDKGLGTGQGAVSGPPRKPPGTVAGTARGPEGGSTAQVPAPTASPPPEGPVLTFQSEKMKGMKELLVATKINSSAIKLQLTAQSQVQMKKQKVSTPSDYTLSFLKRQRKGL
KCNH2 3.1 block – KCNH2 3.1 (human) potassium channel inhibition. activity change, % (tested at about 1.8 µM). U2OS KCNH2 3.1, thallium flux FluxOr; active compounds read low. actives 0.95% (n = 340,000);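 active = maximum activity change below -70%; inconclusive = maximum activity change from -70% to -50%; inactive = maximum activity change above -50%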;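 also: thallium influx rate constant from kinetic fluorescence after stimulation buffer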
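Virally transduced U2OS (3.1 isoform, 4 h infection in dark at RT) → overnight 37 C → FluxOr + Red40 in HBSS/HEPES, 45 min → stimulation buffer, 2 min kinetic read → rate constant vs DMSO controls.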
Large screens that a line does not name were inactive; ! = not active in a repeat. Sampled rows, rich in hits. Any-hit rate of the full collection: about 1.1%.

CCC(C)c1ccccc1N1CC(C(=O)Nc2ccc(C)c(S(=O)(=O)N3CCOCC3)c2)CC1=O (stereo not drawn)	KCNH2 3.1 block -73 (no result: CXXC DNA block, Menin-MLL FL inh, Menin MLL FP TR)
CC1CCN(C(=O)c2ccc([N+](=O)[O-])o2)CC1	KCNH2 3.1 block -72
CC1CCN(CCc2nc3cc(NC(=O)COc4ccc(Cl)cc4)ccc3n2C)CC1	KCNH2 3.1 block -96 (no result: Menin-MLL FL inh, Menin MLL FP TR)
COc1ccc2[nH]c(CN3CCC(n4nccc4NC(=O)C4CC4)CC3)c(C)c2c1	hERG WT inh inconclusive, KCNH2 3.1 block -76 (no result: Menin-MLL FL inh, Menin MLL FP TR)
CCN1CCN(C(CNS(=O)(=O)c2cccs2)c2cccnc2)CC1 (stereo not drawn)	KCNH2 3.1 block -462 (no result: Menin MLL FP TR)
COc1ccc(Cn2c(=N)c(C(=O)NCC3CCCO3)cc3c(=O)n4ccccc4nc32)cc1 (stereo not drawn)	none
O=S(O)CO	none (no result: CXXC DNA block, hERG WT inh, KCNH2 3.1 block)
CCc1ccc2[nH]c(=O)c(CN(Cc3nnnn3C3CCCC3)C3CCCCC3)cc2c1	KCNH2 3.1 block -189
COC(=O)C1=C(C(=O)OC)[C@@H]2Nc3ccccc3[C@@]23C[C@@H](C(=O)OC)N(C(=O)c2cccs2)C3=N1	none (no result: CXXC DNA block)
CCOC(=O)c1nn(-c2cccc(Cl)c2)c(C)c1C(C)=O	none
CC(C)C[C@H](NC(=O)CNC(=O)[C@@H]1CCCN1C(=O)[C@H](CCCNC(=N)N)NC(=O)[C@H](CC(=O)O)NC(=O)[C@@H](NC(=O)[C@H](CC(N)=O)NC(=O)[C@@H](NC(=O)[C@H](CC(=O)O)NC(=O)CNC(=O)[C@@H](NC(=O)[C@@H](NC(=O)[C@H](C)NC(=O)[C@@H](N)CCC(N)=O)[C@@H](C)O)C(C)C)C(C)C)[C@@H](C)O)C(=O)N[C@@H](CC(C)C)C(=O)N[C@@H](CC(=O)O)C(=O)N[C@@H](CC(C)C)C(=O)N[C@@H](CCCCN)C(=O)O	none (no result: CXXC DNA block, hERG WT inh, KCNH2 3.1 block)
CCc1ccc(-c2cc3c(=O)n(CC(=O)NCCCN4CCC(Cc5ccccc5)CC4)nc(C)n3n2)cc1	KCNH2 3.1 block -91 (no result: Menin-MLL FL inh, Menin MLL FP TR)
COc1ccc(OCC(=O)Nc2ccc3c(c2)nc(CCN2CCC(C)CC2)n3C)cc1	none (no result: Menin-MLL FL inh, Menin MLL FP TR)
CCCCN1CCC[C@H]1CNC(=O)c1cc(C#N)c2ccccc2c1OC	none (no result: CXXC DNA block, hERG WT inh, KCNH2 3.1 block)
Cc1noc(C)c1S(=O)(=O)N(C)C[C@H]1Oc2ccc(NC(=O)Cn3cnnn3)cc2C(=O)N([C@H](C)CO)C[C@@H]1C	none (no result: CXXC DNA block, Menin-MLL FL inh, Menin MLL FP TR)
CCCCn1c(N)c(N(CCC(C)C)C(=O)C2CC(=O)N(c3ccc4c(c3)OCCO4)C2)c(=O)[nH]c1=O (stereo not drawn)	none (no result: Menin-MLL FL inh, Menin MLL FP TR)
CCOCCCN(Cc1cc2cc(C)cc(C)c2[nH]c1=O)C(=O)N(CC)CC	none
O=C(CN(c1ccccc1Cl)S(=O)(=O)c1ccccc1)NC1CC2CCC1C2 (stereo not drawn)	none (no result: CXXC DNA block, Menin-MLL FL inh, Menin MLL FP TR)
CCOC(=O)C1(Cc2ccc(Cl)cc2)CCN(CCCn2cccn2)CC1	KCNH2 3.1 block -119
O=C(NCCc1c[nH]c2ccccc12)c1ccc2c(c1)OCO2	none
COc1ccc(C2C3=C(CC(C)(C)CC3=O)Nc3c2c(=O)n(C)c(=O)n3C)cc1OC (stereo not drawn)	none
O=C(NNC(=O)c1ccccc1-n1cccc1)c1cncc(Br)c1	none (no result: CXXC DNA block, Menin-MLL FL inh, Menin MLL FP TR)
N#C/C(=C/c1ccc2c(c1)OCO2)C(=O)NCCc1c[nH]c2ccccc12	KCNH2 3.1 block -74
Cn1c(CCN2CCN(c3ccccn3)CC2)nc2cc(NC(=O)COc3ccc(Cl)cc3)ccc21	KCNH2 3.1 block -74
COC(C(=O)NNS(=O)(=O)c1ccccc1[N+](=O)[O-])c1ccccc1 (stereo not drawn)	hERG WT inh -96
COC(=O)[C@H](Cc1ccccc1)NC(=O)N1CCCCCC1	none (no result: hERG WT inh)
N=c1c2c(n(Cc3ccc(Cl)c(Cl)c3)c3c1CCC3)CCCC2	none
C[C@H](CO)N1C[C@H](C)[C@@H](CN(C)S(=O)(=O)c2ccccc2)Oc2c(NC(=O)NC3CCCCC3)cccc2C1=O	KCNH2 3.1 block -166 (no result: CXXC DNA block, Menin-MLL FL inh, Menin MLL FP TR)
CC(C)NC(=O)N(C)C[C@H]1Oc2ccc(NC(=O)Nc3ccccc3)cc2C(=O)N([C@H](C)CO)C[C@@H]1C	none (no result: CXXC DNA block, Menin-MLL FL inh, Menin MLL FP TR)
O=C(CN1CCN(C(=O)CNC(=O)c2ccc(-c3ccccc3)cc2)CC1)Nc1ccccc1Cl	KCNH2 3.1 block -84.4 (no result: CXXC DNA block, Menin-MLL FL inh, Menin MLL FP TR)
CC(=O)c1cn(N(C)c2ncc(C(F)(F)F)cc2Cl)c(=O)[nH]c1=O	none
Cc1ccc(N(CC2=NCCN2)c2cccc(O)c2)cc1	KCNH2 3.1 block -80!
CN(C)S(=O)(=O)Nc1cccc(Br)c1	hERG WT inh -126.3 (no result: Menin MLL FP TR)

Screening results as filed in PubChem BioAssay.
